# Calls of active or inactive are those of the source. Unless noted, how the calls were made is not given here.
# Tests used:
# [1] = HepG2 liver cancer cell viability effects, profiling panel, resazurin fluorescence, 24 h, PK04 Diversity Set (AID 1172); conditions: higher = more signal
# [2] = basal S. cerevisiae growth modulation, no modifier, primary screen, OD600, strain BY4716, 24 h, basal condition (AID 1173); conditions: OD600, 24 h, higher = more signal, called active from +8 up or from −8 down
# [3] = MM1S myeloma cell viability, profiling panel, resazurin fluorescence, basal, 24 h, PK04 Diversity Set (AID 1174); conditions: higher = more signal, called active from +8 up or from −8 down;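 further: MM1S multiple myeloma cell line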
# [4] = target: Dihydroorotate dehydrogenase (quinone), mitochondrial (Plasmodium falciparum (isolate 3D7)) (UniProt Q08210); assay: PfDHODH enzyme inhibitors, primary screen, biochemical, C-terminal His tag, absorbance 600 nm (AID 1175); conditions: DCIP absorbance 600 nm, higher = more signal, called active from +8 up or from −8 down;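 further: recombinant parasite enzyme with a five histidine tag at its C terminus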
# [5] = P. aeruginosa biofilm formation inhibitors, primary screen, strain PAO1, LB-PBS medium, absorbance 600 nm (AID 1176); conditions: P. aeruginosa PAO1 growth/biofilm, A600, 12 h; higher = more signal
# [6] = S. cerevisiae RM11-1a growth modifiers, primary screen, strain RM11-1a, OD600, basal, 24 h (AID 1177); conditions: OD600, 24 h, higher = more signal, called active from +8 up or from −8 down;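 further: cultures grown under basal conditions with no added stressor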
# [7] = E. coli acrAB mutant growth effects, primary screen, E. coli filamentation inducers, strain DRC39, OD650, 24 h (AID 1178); conditions: higher = more signal, called active from +8 up or from −8 down;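 further: growth measured as culture turbidity by optical density at 650 nm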
# [8] = E. coli acrAB mutant growth effects, primary screen, E. coli filamentation inducers, strain DRC39, OD650, 48 h (AID 1179);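 further: screen aims at cell division blockers that make cells filament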; conditions: E. coli DRC39 delta-acrAB growth, higher = more signal, called active from +8 up or from −8 down
# [9] = RPMI8226 myeloma cell viability, profiling panel, resazurin fluorescence, basal, 24 h, PK04 Diversity Set (AID 1180); conditions: higher = more signal;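 further: RPMI8826 multiple myeloma cell line at 5000 cells per well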
# [10] = target: E3 ubiquitin-protein ligase XIAP (Homo sapiens) (UniProt P98170); assay: XIAP binders, primary screen, biophysical, small-molecule microarray, fluorescence 635 nm (AID 1181); conditions: small-molecule microarray binding, higher = more signal;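 further: score merges 667 nm emission and signal to noise over triplicate slides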
# [11] = test system: XIP peptide (Xip251-270) binding; assay: small-molecule binders of XIP peptide, primary screen, biochemical, small-molecule microarray, fluorescence 635/667 nm, 0.1 µg/mL protein (AID 1182); conditions: fluorescent protein binding, 635 nm, higher = more signal, called active from +8 up or from −8 down
# [12] = test system: XIP peptide (Xip251-270); assay: small-molecule binders of XIP peptide, primary screen, biochemical, small-molecule microarray, fluorescence 635/667 nm, 0.5 µg/mL protein (AID 1183); conditions: small-molecule microarray binding, fluorescence 635 nm; higher = more signal
# [13] = Plasmodium falciparum growth inhibition, primary screen, strain 3D7, DAPI fluorescence, 100 nL (AID 1184);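 further: parasites grown inside human red blood cells in medium with human serum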; conditions: P. falciparum 3D7 growth, 3 d, higher = more signal
# [14] = target: Homeobox protein Hox-A13 (Mus musculus) (UniProt Q62424); assay: inhibitors of HoxA13-DNA binding, primary screen, biochemical, fluorescence polarization, labeled oligonucleotide (AID 1185); conditions: 15 min, higher = more signal, called active from +8 up or from −8 down
# [15] = inhibitors of hydroxyurea-induced Chk1 phosphorylation, primary screen, imaging, HeLa, phospho-Chk1 antibody, percent positive cells (AID 1186); conditions: hydroxyurea-induced phospho-Chk1 immunofluorescence imaging, higher = more signal
# [16] = inhibitors of hydroxyurea-induced Chk1 phosphorylation, primary screen, imaging, HeLa, phospho-Chk1 nuclear intensity (AID 1187); conditions: hydroxyurea-induced phospho-Chk1 immunofluorescence imaging, higher = more signal
# Chain of Homeobox protein Hox-A13 (Mus musculus) (Q62424 whole entry, looked up): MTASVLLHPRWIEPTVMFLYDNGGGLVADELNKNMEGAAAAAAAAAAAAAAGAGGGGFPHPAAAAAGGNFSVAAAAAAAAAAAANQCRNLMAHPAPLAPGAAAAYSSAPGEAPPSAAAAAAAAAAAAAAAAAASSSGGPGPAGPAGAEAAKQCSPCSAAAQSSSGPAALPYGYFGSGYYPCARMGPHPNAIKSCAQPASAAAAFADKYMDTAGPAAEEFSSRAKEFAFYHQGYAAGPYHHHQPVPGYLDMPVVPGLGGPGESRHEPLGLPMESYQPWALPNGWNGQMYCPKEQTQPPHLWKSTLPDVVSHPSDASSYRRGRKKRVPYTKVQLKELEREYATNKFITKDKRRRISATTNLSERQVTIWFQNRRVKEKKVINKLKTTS
# Chain of E3 ubiquitin-protein ligase XIAP (Homo sapiens) (P98170 whole entry, looked up): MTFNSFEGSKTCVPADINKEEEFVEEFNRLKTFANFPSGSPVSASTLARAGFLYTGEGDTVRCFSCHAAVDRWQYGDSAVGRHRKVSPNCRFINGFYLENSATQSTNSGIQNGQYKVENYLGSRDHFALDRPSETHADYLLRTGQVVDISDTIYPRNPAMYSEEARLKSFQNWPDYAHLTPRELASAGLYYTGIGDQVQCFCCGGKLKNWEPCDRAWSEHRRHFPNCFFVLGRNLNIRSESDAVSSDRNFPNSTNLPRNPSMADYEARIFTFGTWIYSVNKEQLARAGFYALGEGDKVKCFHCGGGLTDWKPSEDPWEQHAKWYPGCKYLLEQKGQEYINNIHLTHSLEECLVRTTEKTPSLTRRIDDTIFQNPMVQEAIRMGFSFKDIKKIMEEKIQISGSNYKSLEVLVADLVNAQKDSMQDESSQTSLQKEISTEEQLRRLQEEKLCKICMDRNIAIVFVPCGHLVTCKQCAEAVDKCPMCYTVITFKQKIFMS
# Chain of Dihydroorotate dehydrogenase (quinone), mitochondrial (Plasmodium falciparum (isolate 3D7)) (Q08210 whole entry, looked up): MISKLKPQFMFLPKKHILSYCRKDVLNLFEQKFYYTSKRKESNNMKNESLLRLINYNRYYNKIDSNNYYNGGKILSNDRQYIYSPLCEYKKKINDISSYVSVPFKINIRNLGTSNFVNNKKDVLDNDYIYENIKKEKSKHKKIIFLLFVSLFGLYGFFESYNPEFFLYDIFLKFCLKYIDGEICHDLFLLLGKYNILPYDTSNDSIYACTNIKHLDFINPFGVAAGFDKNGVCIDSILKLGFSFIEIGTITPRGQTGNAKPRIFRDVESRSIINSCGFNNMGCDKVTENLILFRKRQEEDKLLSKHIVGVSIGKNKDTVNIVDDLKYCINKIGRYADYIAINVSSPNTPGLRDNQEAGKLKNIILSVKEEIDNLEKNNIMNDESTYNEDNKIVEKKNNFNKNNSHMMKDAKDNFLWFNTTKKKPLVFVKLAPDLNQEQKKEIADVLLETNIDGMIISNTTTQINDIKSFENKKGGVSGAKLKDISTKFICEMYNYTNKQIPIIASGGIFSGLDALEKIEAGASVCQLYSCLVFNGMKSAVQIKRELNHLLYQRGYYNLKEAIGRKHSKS
SMILES,z-score [1],z-score [2],z-score [3],composite z-score [4],z-score [5],z-score [6],z-score [7],z-score [8],z-score [9],composite z-score [10],composite z-score [11],composite z-score [12],z-score [13],z-score [14],z-score [15],z-score [16]
CC(C)(C)C(=O)N[C@@H](c1ccc(Cl)cc1)[C@]1(C)C[C@H]1C1CCCCC1,-0.608,-0.507 (inactive),-0.385 (inactive),-0.554 (inactive),1.03 (inactive),0.473 (inactive),-0.196 (inactive),-0.27 (inactive),-0.231,0.261,0.398 (inactive),0.837,-0.827,2.32 (inactive),-1.19 (inactive),-0.627 (inactive)
C=C(COC)/C(=C/C[C@@H](OC(C)=O)c1ccc(CO)o1)c1cnc2ccccc2c1,-0.956,-0.677 (inactive),0.915 (inactive),-8.64 (active),0.579 (inactive),0.704 (inactive),0.685 (inactive),-0.0551 (inactive),0.47,0.0225,1.12 (inactive),0.797,-1.35,-4.13 (inactive),-0.154 (inactive),-0.323 (inactive)
CCOC(=O)[C@H]1C/C=C/C[C@H](C(=O)OCC)C(=O)O[C@H]2[C@@H](OC)O[C@H](CO)[C@@H](OC(=O)Nc3ccc(C#N)cc3)[C@@H]2OC1=O,-4.61,0.516 (inactive),-8.87 (active),-1.26 (inactive),1.94 (inactive),-0.166 (inactive),1.1 (inactive),1.58 (inactive),-7.15,0.122,1.09 (inactive),0.84,-2.07,-1.69 (inactive),-0.892 (inactive),-1.88 (inactive)
COc1ccc(C(O)C2C=CC3C(=O)NC(=O)C3N2Nc2ccccn2)c2ccccc12 (centres undefined),-1.07,-0.33 (inactive),-0.782 (inactive),0.977 (inactive),1.26 (inactive),0.75 (inactive),-0.272 (inactive),-0.571 (inactive),-1.24,0.246,0.123 (inactive),-0.034,0.8,-1.97 (inactive),0.141 (inactive),-0.22 (inactive)
O=C1O[C@H](c2ccccc2)[C@H](c2ccccc2)N2[C@H]1[C@@H](C(=O)O)[C@]1(C(=O)Nc3ccc(C#CCCO)cc31)[C@H]2c1ccc(O)cc1,1.11,-0.326 (inactive),1.5 (inactive),0.158 (inactive),0.0568 (inactive),0.0737 (inactive),0.994 (inactive),1.69 (inactive),1.14,-0.127,0.207 (inactive),0.901,-0.136,-5.42 (inactive),0.11 (inactive),-0.002 (inactive)
O=C1OCC=C[C@H]2OC34C=CCN(c5ccc6ccccc6c5)C(=O)[C@H]3N(CCCCCCO)C(=O)[C@@H]4[C@@H]12 (some centres undefined),0.551,-0.7 (inactive),0.645 (inactive),-1.24 (inactive),-0.717 (inactive),-0.472 (inactive),0.841 (inactive),0.982 (inactive),0.683,0.086,0.458 (inactive),0.2,-0.341,-5.38 (inactive),-0.261 (inactive),-0.572 (inactive)
C=CCN1C(=O)[C@]2(O[C@H](CCO)[C@@H]([Si](C)(C)c3ccc(OC)cc3)[C@@H]2C)c2cc(N3C(=O)c4cccc5cccc3c45)ccc21,-5.43,1.7 (inactive),-8.43 (active),1.72 (inactive),0.662 (inactive),6.52 (inactive),2.21 (inactive),1.44 (inactive),-6.23,0.0374,0.966 (inactive),0.749,-2.74,-3.37 (inactive),-2.42 (inactive),-1.91 (inactive)
NCCCCCNC(=O)[C@@H]1C[C@@H]2C(=O)NCC(=O)N2[C@@H]1c1ccc(O)cc1,0.0154,-0.54 (inactive),0.236 (inactive),-1.28 (inactive),0.227 (inactive),0.225 (inactive),0.121 (inactive),0.654 (inactive),-0.9,0.348,0.715 (inactive),0.416,0.112,-1.06 (inactive),-0.44 (inactive),-0.316 (inactive)
COc1ccc(C(=O)Nc2cccc(CN3C(=O)[C@]4(O[C@H](CCO)[C@@H]([Si](C)(C)c5ccc(OC)cc5)[C@@H]4C)c4ccccc43)c2)cc1,-6.28,-3.7 (inactive),-9.11 (active),0.255 (inactive),1.01 (inactive),4.05 (inactive),0.127 (inactive),-0.903 (inactive),-6.27,0.0847,-0.0488 (inactive),0.639,-2.85,-2.45 (inactive),-0.204 (inactive),-0.881 (inactive)

# — PubChem BioAssay
